Molecules are shown by their SMILES. For some assays here: Entries with a potency or affinity are not part of this list.

Common to all, as to design: scale not given: direction of the effect not stated beside the values
The target in experiment [1] is Protein translocase subunit SecA (Escherichia coli (strain K12)) (UniProt P10408). The experiment is described as follows: Assay to Identify E. coli SecA ATPase Inhibitors. The experiment is classed as functional. The following applies: 30 µM.
In experiment [2] the target is T1, Ubiquitin-activating enzyme e1, putative (Leishmania donovani (strain BPK282A1)) (UniProt E9BSI1).
T1 sequence (whole entry): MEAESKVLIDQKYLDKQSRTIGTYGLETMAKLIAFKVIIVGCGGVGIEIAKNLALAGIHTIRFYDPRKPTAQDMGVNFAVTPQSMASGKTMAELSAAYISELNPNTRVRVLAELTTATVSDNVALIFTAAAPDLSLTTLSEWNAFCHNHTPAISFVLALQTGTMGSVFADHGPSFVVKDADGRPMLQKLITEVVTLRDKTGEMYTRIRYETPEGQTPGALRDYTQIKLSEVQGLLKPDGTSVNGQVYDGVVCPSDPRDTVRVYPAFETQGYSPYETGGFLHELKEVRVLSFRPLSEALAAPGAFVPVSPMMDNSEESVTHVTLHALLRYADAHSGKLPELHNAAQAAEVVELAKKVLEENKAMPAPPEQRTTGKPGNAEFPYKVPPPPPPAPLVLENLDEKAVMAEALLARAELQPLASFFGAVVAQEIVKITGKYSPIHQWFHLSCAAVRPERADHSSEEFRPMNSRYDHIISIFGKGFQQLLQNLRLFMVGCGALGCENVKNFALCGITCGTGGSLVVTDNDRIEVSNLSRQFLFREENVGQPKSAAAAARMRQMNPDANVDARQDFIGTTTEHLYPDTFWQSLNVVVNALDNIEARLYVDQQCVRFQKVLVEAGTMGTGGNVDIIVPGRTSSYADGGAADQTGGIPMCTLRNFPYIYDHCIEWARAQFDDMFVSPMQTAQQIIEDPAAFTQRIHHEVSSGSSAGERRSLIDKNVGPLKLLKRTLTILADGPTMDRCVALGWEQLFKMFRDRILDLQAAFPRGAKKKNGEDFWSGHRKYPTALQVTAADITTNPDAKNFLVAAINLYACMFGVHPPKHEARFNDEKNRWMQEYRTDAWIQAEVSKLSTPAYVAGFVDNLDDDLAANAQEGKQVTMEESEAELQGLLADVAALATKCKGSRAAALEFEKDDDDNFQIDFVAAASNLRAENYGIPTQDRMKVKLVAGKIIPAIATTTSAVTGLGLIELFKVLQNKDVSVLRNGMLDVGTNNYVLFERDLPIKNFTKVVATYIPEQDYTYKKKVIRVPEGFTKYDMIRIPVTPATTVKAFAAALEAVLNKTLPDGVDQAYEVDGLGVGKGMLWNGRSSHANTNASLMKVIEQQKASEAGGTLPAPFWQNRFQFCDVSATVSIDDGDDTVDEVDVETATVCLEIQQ
Nature of the experiment: Leishmania donovani Ubiquitin Activating Enzyme (LdE1). The experiment is classed as functional. The following applies: 30 µM.

Experiment [3] deals with AMP-activated protein kinase, AMPK (Homo sapiens) (UniProt P54646+O43741+P54619+Q9UGJ0+Q9Y478+Q13131+Q9UGI9). Nature of the experiment: AMP-dependent Kinase enzyme assay. An in vitro enzyme assay that detects ADP turnover that is directly proportional to AMPK activity. This uses naive AMPK that is activated during the assay with MK-8722. Type of experiment: functional. The following applies: 30 µM.

Experiment [4] addresses Sialic acid-binding Ig-like lectin 9 (Homo sapiens) (UniProt Q9Y336). Nature of the experiment: Hs-Siglec9 ALPHAscreen SOP 20170721. The following applies: 10 µM.
In a further experiment the test system is Trypanosoma cruzi. Nature of the experiment: Trypanosoma cruzi phosphomannomutase and mannose-1-phosphate guanylyltransferase assay. The experiment is classed as functional. The following applies: 10 µM.
Experiment [5] deals with T2, Arginase-2, mitochondrial (Homo sapiens) (UniProt P78540).
T2 sequence (whole entry): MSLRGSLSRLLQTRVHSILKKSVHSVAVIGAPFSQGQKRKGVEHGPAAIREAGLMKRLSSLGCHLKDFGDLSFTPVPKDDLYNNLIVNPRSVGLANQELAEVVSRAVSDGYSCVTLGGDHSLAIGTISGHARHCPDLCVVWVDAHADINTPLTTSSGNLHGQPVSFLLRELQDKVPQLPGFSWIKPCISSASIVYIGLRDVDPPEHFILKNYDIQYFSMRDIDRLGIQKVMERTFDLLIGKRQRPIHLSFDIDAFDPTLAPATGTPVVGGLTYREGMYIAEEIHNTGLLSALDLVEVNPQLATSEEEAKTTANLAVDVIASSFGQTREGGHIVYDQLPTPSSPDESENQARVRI
The experiment is described as follows: in vitro enzyme assay to detect the production of urea directly proportional to the activity of Arginase II. Further: in the data most compounds retested in dose-response had high values. The experiment is classed as functional. The conditions noted are these: 33.3 µM.

Experiment [6] addresses T3, Proteasome subunit beta (Trypanosoma cruzi) (UniProt O96673).
T3 sequence (whole entry): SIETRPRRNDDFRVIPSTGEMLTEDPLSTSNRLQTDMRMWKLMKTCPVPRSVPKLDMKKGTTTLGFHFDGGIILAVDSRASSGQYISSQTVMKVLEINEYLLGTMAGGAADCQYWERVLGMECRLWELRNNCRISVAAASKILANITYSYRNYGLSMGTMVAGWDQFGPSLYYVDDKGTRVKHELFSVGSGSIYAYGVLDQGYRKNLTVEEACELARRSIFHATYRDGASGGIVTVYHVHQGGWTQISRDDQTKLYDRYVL
The experiment is described as follows: Trypanosoma cruzi proteasome chymotrypsin-like activity (TcProtChymo) assay. Further: in the data most compounds retested in dose-response had high values. The experiment is classed as functional. The following applies: 9.37 µM.

The species named for another experiment is Homo sapiens. The experiment is described as follows: To identify inhibition of the IFN signalling (Jak-Stat) pathway via expression of an eGFP reporter gene under the control of an IFN-stimulated response element (ISRE) containing MxA promoter. The experiment is classed as functional. The following applies: 30 µM. (In general: In a reporter assay the amount or activity of a reporter protein is the signal.)

The target in experiment [7] is T4, Tyrosyl-tRNA synthetase, putative (Trypanosoma cruzi (strain CL Brener)) (UniProt Q4DSP6).
T4 sequence (whole entry): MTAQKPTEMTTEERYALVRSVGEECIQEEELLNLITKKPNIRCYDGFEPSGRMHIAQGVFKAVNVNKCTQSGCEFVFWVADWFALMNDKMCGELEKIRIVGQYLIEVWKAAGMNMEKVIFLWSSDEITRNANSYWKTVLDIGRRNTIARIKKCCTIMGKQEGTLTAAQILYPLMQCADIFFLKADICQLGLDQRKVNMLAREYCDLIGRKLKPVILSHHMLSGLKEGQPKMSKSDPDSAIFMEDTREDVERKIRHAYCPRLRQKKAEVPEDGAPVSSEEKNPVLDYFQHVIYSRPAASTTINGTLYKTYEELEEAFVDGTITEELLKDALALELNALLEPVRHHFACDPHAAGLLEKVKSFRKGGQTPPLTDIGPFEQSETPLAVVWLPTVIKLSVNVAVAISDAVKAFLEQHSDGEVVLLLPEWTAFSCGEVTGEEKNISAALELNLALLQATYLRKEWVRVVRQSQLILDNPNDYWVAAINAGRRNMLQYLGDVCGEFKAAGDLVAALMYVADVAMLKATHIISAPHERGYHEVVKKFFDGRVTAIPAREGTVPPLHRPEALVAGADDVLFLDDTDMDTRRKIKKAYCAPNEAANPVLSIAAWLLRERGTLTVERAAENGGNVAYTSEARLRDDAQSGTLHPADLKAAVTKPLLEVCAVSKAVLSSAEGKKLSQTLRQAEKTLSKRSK
The experiment is described as follows: Trypanosoma cruzi tyrosyl tRNA synthetase (TcYRS) _High Tyrosine SOP. Further: in the data most compounds retested in dose-response had high values. The experiment is classed as functional. The conditions noted are these: 30 µM.

Experiment [8] addresses T4, Tyrosyl-tRNA synthetase, putative (Trypanosoma cruzi (strain CL Brener)). The experiment is described as follows: Trypanosoma cruzi tyrosyl tRNA synthetase (TcYRS) SOP. The experiment is classed as functional. The following applies: 30 µM.
For experiment [9], the target named is Chromo domain-containing protein 1 (Saccharomyces cerevisiae (strain ATCC 204508 / S288c) (Baker's yeast)) (UniProt P32657). The experiment is described as follows: ScCHD-1 Enzyme Inhibition Assay. Further: in the data most compounds retested in dose-response had high values. The experiment is classed as functional. The following applies: 30 µM.
Chromo domain-containing protein 1 (Saccharomyces cerevisiae (strain ATCC 204508 / S288c) (Baker's yeast)), sequence (P32657 whole entry, the tested form may be a part): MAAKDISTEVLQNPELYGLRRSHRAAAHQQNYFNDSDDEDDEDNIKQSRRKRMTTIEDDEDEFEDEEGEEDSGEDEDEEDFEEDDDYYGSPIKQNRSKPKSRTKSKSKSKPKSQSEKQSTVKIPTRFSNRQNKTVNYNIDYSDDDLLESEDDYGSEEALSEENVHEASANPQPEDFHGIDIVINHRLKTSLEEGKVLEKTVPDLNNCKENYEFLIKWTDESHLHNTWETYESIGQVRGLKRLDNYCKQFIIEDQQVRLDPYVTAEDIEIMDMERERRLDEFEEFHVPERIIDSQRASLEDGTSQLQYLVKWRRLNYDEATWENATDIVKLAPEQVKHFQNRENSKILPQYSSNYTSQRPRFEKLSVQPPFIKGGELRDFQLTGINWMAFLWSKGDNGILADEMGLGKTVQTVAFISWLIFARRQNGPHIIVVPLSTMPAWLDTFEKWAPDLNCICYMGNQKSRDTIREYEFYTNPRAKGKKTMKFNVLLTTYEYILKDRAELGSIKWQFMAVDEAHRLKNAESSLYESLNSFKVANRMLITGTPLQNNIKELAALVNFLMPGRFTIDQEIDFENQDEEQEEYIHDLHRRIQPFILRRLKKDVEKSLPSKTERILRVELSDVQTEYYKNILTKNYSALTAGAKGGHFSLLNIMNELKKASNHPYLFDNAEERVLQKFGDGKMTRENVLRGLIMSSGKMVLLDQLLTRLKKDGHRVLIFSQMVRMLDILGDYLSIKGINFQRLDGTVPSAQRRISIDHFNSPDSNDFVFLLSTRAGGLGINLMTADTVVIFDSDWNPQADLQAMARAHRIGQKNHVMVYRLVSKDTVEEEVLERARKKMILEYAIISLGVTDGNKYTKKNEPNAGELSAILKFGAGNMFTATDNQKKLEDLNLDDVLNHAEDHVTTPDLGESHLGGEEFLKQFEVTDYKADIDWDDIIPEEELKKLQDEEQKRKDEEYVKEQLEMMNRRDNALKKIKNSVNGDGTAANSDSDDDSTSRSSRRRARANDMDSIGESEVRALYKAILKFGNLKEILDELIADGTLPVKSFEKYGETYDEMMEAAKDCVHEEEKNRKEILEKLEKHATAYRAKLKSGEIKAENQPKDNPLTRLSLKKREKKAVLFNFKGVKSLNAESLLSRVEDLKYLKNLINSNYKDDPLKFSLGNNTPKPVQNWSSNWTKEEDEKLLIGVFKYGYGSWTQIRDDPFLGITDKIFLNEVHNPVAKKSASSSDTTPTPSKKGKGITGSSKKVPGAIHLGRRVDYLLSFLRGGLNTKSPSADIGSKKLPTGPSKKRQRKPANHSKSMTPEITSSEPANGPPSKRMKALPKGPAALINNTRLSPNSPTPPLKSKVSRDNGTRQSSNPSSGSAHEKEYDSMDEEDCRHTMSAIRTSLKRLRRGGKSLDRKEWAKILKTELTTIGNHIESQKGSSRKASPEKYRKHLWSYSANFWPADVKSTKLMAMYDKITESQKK

Protein translocase subunit SecA (Escherichia coli (strain K12)), sequence (P10408 whole entry): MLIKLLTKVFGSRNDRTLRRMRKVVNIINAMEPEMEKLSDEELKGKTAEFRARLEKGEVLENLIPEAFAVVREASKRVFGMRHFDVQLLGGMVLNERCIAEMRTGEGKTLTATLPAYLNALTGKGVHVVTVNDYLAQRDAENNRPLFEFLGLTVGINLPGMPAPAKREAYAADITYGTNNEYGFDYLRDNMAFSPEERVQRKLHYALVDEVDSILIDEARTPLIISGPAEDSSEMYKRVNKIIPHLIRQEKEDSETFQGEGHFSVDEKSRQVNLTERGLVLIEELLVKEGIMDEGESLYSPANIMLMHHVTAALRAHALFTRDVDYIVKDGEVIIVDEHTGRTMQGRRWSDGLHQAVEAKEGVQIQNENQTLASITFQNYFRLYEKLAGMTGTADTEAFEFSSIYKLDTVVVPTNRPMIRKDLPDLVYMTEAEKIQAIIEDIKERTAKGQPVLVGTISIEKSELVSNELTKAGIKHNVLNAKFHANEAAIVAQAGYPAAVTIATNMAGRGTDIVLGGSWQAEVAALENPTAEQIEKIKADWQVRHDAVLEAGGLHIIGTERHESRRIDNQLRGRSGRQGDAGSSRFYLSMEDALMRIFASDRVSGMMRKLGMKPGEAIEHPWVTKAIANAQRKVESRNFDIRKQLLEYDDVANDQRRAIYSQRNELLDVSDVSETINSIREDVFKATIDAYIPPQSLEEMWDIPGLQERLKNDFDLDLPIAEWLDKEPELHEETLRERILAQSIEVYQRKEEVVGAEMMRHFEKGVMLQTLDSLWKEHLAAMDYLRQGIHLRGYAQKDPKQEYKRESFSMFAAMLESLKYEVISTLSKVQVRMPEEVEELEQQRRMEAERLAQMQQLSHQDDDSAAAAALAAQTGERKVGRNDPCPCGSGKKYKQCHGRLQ
Sialic acid-binding Ig-like lectin 9 (Homo sapiens), sequence (Q9Y336 whole entry): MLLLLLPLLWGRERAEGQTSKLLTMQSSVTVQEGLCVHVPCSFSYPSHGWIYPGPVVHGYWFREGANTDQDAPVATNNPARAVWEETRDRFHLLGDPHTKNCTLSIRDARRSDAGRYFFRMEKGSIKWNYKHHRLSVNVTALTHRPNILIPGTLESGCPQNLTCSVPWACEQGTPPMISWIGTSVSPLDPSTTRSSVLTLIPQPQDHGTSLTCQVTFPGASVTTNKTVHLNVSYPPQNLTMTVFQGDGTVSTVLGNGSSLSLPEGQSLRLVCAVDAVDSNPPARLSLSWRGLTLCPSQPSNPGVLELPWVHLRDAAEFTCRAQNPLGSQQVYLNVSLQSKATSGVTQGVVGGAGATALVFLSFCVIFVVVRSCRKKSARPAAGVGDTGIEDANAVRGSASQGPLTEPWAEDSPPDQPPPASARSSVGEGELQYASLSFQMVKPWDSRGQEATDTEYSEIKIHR

On to `COc1ccc(C(CO)NC(=O)Nc2cccnc2)cc1` (stereo not given), for which the Percent Effect was -4.93% in experiment [1]; -2.7% in [2]; -0.874% in experiment [3]; 3.21% in experiment [4]; -3.86% in the experiment with Trypanosoma cruzi; -3.81% in experiment [5]. Moreover, the Percent Effect in [6] was 10.9%; in the experiment listed under Homo sapiens, 10.2%; in experiment [7] it was -0.529%; in experiment [8], -4.88%; in experiment [9] it was -2.24%.
For `COc1ccccc1C1CNC(=O)c2nc(-c3ncc[nH]3)[nH]c2C1` (stereo not given), the Percent Effect in experiment [1] is -0.895%; in [2] it was 16.2%; in [3], -2.89%; in experiment [4], 12.1%; with Trypanosoma cruzi, 7.14%; in experiment [5], 4.29%. The Percent Effect was 14.3% in [6]; 20.7% in the experiment filed under Homo sapiens; 14.3% in experiment [7]; 29.3% in [8]; -3.23% in experiment [9].
Take `O=C(CCC1CC1)N1C[C@@H](CN2CCCC2)[C@@H](CO)C1`: the Percent Effect in experiment [1] is -2.75%; in experiment [2] it was 0%; in experiment [3] it was 2.73%; in [4] it was 1.73%; with Trypanosoma cruzi, -2.46%; in [5] it was -8.28%. The Percent Effect was 3.49% in [6]; 4.43% in the experiment listed under Homo sapiens; 2.15% in [7]; 6.17% in experiment [8]; -2.02% in experiment [9].
`CN(C)CCN(C)C(=O)c1cnc2c(c1)nc(-c1ccccc1Cl)n2C`: the Percent Effect was -6.72% in experiment [1]; 5.41% in experiment [2]; -0.741% in experiment [3]; -1.85% in [4]; -0.88% with Trypanosoma cruzi; 2.23% in experiment [5]. For the same compound, the Percent Effect is -1.29% in experiment [6]; 8.57% in the experiment listed under Homo sapiens; 9.68% in experiment [7]; 13.6% in [8]; -3.61% in [9].
As to `Cc1nnc(N2C[C@H](C(=O)NCC3CC3)[C@@H]3CCO[C@@H]3C2)s1`, the Percent Effect is 0.351% in experiment [1]; 0% in [2]; 3.72% in [3]; 2.6% in experiment [4]; -6.02% with Trypanosoma cruzi; -3.23% in experiment [5]. For the same compound, the Percent Effect in [6] was 0.696%; in the experiment filed under Homo sapiens it was 7.74%; in experiment [7], 0%; in experiment [8], 1.28%; in experiment [9] it was -1.37%.
In the case of `Cc1oc(C)c(C(=O)NCc2cccnc2N(C)C)c1C`, the Percent Effect in [1] was -1.52%; in experiment [2] it was 13.2%; in [3], 4.37%; in experiment [4], -11.8%; in the experiment on Trypanosoma cruzi, -3.57%; in [5], -1.53%. Besides, the Percent Effect in experiment [6] was 5.35%; in the experiment filed under Homo sapiens it was -12.2%; in experiment [7], 1.47%; in [8] it was 12.2%; in [9], -9.19%.
Regarding `Cc1nnc(N2CC[C@H]3C[C@@H](C(=O)NC4CCCC4)O[C@H]3C2)s1`, the Percent Effect in experiment [1] is -5.67%; in experiment [2], 0%; in experiment [3] it was 11.8%; in experiment [4], -3.34%; in the experiment on Trypanosoma cruzi, -1.66%; in experiment [5] it was 1.59%. The Percent Effect in experiment [6] is 0.738%; in the experiment listed under Homo sapiens, 10.7%; in experiment [7], -1.08%; in experiment [8] it was 7.69%; in experiment [9], 8.63%.
For the compound `CC(C)c1nc2n(n1)CC(NCc1nnc(-c3ccco3)o1)CC2` (stereo not given), the Percent Effect was -2.41% in experiment [1]; 0% in [2]; -14.3% in [3]; -0.788% in [4]; 5.94% with Trypanosoma cruzi; 0.802% in experiment [5]. Further, the Percent Effect in [6] was -3.06%; in the experiment filed under Homo sapiens, -2.24%; in experiment [7], 3.45%; in experiment [8], 6.17%; in [9] it was -0.171%.
On to `COc1ccccc1C(=O)N1Cc2cc(C)ccc2OCC1CN(C)C` (stereo not given), for which the Percent Effect in experiment [1] is -0.165%; in [2], 6.76%; in experiment [3] it was 11.3%; in [4] it was -7.4%; in the experiment on Trypanosoma cruzi it was -7.91%; in experiment [5] it was -1.62%. Also, the Percent Effect in experiment [6] is 14.5%; in the experiment filed under Homo sapiens it was 14.6%; in [7] it was 2.15%; in experiment [8] it was 3.9%; in experiment [9], -11.2%.
With `Cc1nc(C)n(CC2CCCN(Cc3nc(C4CC4)no3)C2)n1` (stereo not given), the Percent Effect in experiment [1] was -2.19%; in experiment [2], 21.6%; in [3], -9.55%; in experiment [4], 4.88%; in the experiment on Trypanosoma cruzi it was 3.11%; in experiment [5], -4.41%. Further, the Percent Effect in experiment [6] was 12.8%; in the experiment listed under Homo sapiens it was 2.75%; in [7], 8.37%; in experiment [8] it was 23.5%; in experiment [9] it was -12.5%.

For the origin of these results see ChEMBL document CHEMBL3988442, “University of Dundee, Small-Polar-MMV Screening Library” (2021).
